Measurements taken from article PMC9911399, “Two distinct binding modes provide the RNA-binding protein RbFox with extraordinary sequence specificity”.
Residue numbers refer to the chain shown, from its start. Over roughly 16,000 sequences, “ka relative to ugcaugu” has its median near 0.096; the highest 2% begin near 0.35. The list comes from a sample in which the highest values are over-represented; it also holds similar and randomly drawn sequences.

T1: RBFOX1 RRM RbFoxmut (Fox-RRM*) (Homo sapiens, UniProt Q9NWB1 109-208, R118D;E147R;N151S;E152T)
T1 sequence: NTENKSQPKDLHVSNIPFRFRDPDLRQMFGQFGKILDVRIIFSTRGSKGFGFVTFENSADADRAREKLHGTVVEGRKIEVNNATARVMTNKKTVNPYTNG

B1: CUUCGUG (DNA:RNA)
RNA: GGGAGACCGGAAUUCAGAUUGUCCCUUCGUGUUAAAUCCCGUCGUAGCCACCA
DNA 1: CAATCTGAATTCCGGTCTCCC
DNA 2: TGGTGGCTACGACGGGATT
B2: CACUUAC (DNA:RNA)
RNA: B1 RNA with U26A, U27C, C28U, G29U, U30A, G31C
DNA 1: CAATCTGAATTCCGGTCTCCC
DNA 2: TGGTGGCTACGACGGGATT
B3: CGUUAAA (DNA:RNA)
RNA: B1 RNA with U26G, C28U, G29A, U30A, G31A
DNA 1: CAATCTGAATTCCGGTCTCCC
DNA 2: TGGTGGCTACGACGGGATT
B4: GAAUUUU (DNA:RNA)
RNA: B1 RNA with C25G, U26A, U27A, C28U, G29U, G31U
DNA 1: CAATCTGAATTCCGGTCTCCC
DNA 2: TGGTGGCTACGACGGGATT
B5: GAUGAUU (DNA:RNA)
RNA: B1 RNA with C25G, U26A, C28G, G29A, G31U
DNA 1: CAATCTGAATTCCGGTCTCCC
DNA 2: TGGTGGCTACGACGGGATT
B6: GUAAUGA (DNA:RNA)
RNA: B1 RNA with C25G, U27A, C28A, G29U, U30G, G31A
DNA 1: CAATCTGAATTCCGGTCTCCC
DNA 2: TGGTGGCTACGACGGGATT
B7: CGAAUGA (DNA:RNA)
RNA: B1 RNA with U26G, U27A, C28A, G29U, U30G, G31A
DNA 1: CAATCTGAATTCCGGTCTCCC
DNA 2: TGGTGGCTACGACGGGATT
B8: GUCCGAA (DNA:RNA)
RNA: B1 RNA with C25G, U27C, U30A, G31A
DNA 1: CAATCTGAATTCCGGTCTCCC
DNA 2: TGGTGGCTACGACGGGATT
B9: GAAAUGA (DNA:RNA)
RNA: GGGAGACCGGAAUUCAGAUUGUCCGAAAUGAUUAAAUCCCGUCGUAGCCACCA
DNA 1: CAATCTGAATTCCGGTCTCCC
DNA 2: TGGTGGCTACGACGGGATT
B10: GGAAUGA (DNA:RNA)
RNA: B9 RNA with A26G
DNA 1: CAATCTGAATTCCGGTCTCCC
DNA 2: TGGTGGCTACGACGGGATT
B11: GAAUGAU (DNA:RNA)
RNA: B9 RNA with A28U, U29G, G30A, A31U
DNA 1: CAATCTGAATTCCGGTCTCCC
DNA 2: TGGTGGCTACGACGGGATT
B12: GACCGAA (DNA:RNA)
RNA: B9 RNA with A27C, A28C, U29G, G30A
DNA 1: CAATCTGAATTCCGGTCTCCC
DNA 2: TGGTGGCTACGACGGGATT
B13: GAAUUGA (DNA:RNA)
RNA: B9 RNA with A28U
DNA 1: CAATCTGAATTCCGGTCTCCC
DNA 2: TGGTGGCTACGACGGGATT
B14: GAAUGAA (DNA:RNA)
RNA: B9 RNA with A28U, U29G, G30A
DNA 1: CAATCTGAATTCCGGTCTCCC
DNA 2: TGGTGGCTACGACGGGATT
B15: GACUAAG (DNA:RNA)
RNA: B9 RNA with A27C, A28U, U29A, G30A, A31G
DNA 1: CAATCTGAATTCCGGTCTCCC
DNA 2: TGGTGGCTACGACGGGATT
B16: CAUAAUU (DNA:RNA)
RNA: B1 RNA with U26A, C28A, G29A, G31U
DNA 1: CAATCTGAATTCCGGTCTCCC
DNA 2: TGGTGGCTACGACGGGATT
B17: AUCUAGU (DNA:RNA)
RNA: B1 RNA with C25A, U27C, C28U, G29A, U30G, G31U
DNA 1: CAATCTGAATTCCGGTCTCCC
DNA 2: TGGTGGCTACGACGGGATT
B18: UCGACUC (DNA:RNA)
RNA: B1 RNA with C25U, U26C, U27G, C28A, G29C, G31C
DNA 1: CAATCTGAATTCCGGTCTCCC
DNA 2: TGGTGGCTACGACGGGATT
B19: UACACUA (DNA:RNA)
RNA: B9 RNA with G25U, A27C, U29C, G30U
DNA 1: CAATCTGAATTCCGGTCTCCC
DNA 2: TGGTGGCTACGACGGGATT
B20: UCCUGAU (DNA:RNA)
RNA: B1 RNA with C25U, U26C, U27C, C28U, U30A, G31U
DNA 1: CAATCTGAATTCCGGTCTCCC
DNA 2: TGGTGGCTACGACGGGATT

These binders were tested against T1, RBFOX1 RRM RbFoxmut (Fox-RRM*) (assay: EMSA; HiTS-Eq, 1 nM pool, 10 min; buffer printed only for the single-RNA assays: 10 mM Tris pH 7.5, 150 mM NaCl, 3.4 mM EDTA, 0.001% NP-40, 30 C). Conditions: tags: His6 N-terminal (pET28a); label: 5' 32P.
Method in brief: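 These values rest on relative association constants, computed from read-count changes of each RNA species versus the control reaction and normalised to the cognate motif. Reads came from free RNA recovered by 8% native PAGE after purified RbFox RRM (wild type or mutant) at increasing concentrations was equilibrated for 10 min in 50 µL with 1 nM of a 5′-radiolabelled pool with 7 randomized nucleotides and DNA-annealed flanks.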

Question: With B1 as the binder, how does the binding signal read?
Answer: 0.135 KA relative to UGCAUGU

Question: With B2 as the binder, how does the binding signal read?
Answer: 0.1 KA relative to UGCAUGU

Question: B3 was tested. Which binding signal did it give?
Answer: 0.107 KA relative to UGCAUGU

Question: For B4, which binding signal is on record?
Answer: 0.1 KA relative to UGCAUGU

Question: Which binding signal does the source give for B5 here?
Answer: 0.084 KA relative to UGCAUGU

Question: How did the binding signal turn out when B6 was run?
Answer: 0.121 KA relative to UGCAUGU

Question: For B7, which binding signal is on record?
Answer: 1.04 KA relative to UGCAUGU

Question: For B8, which binding signal is on record?
Answer: 0.0703 KA relative to UGCAUGU

Question: Which binding signal does the source give for B9 here?
Answer: 0.0974 KA relative to UGCAUGU

Question: With B10 as the binder, how does the binding signal read?
Answer: 0.772 KA relative to UGCAUGU

Question: For B11, which binding signal is on record?
Answer: 0.641 KA relative to UGCAUGU

Question: Which binding signal does the source give for B12 here?
Answer: 0.0991 KA relative to UGCAUGU

Question: For B13, which binding signal is on record?
Answer: 0.129 KA relative to UGCAUGU

Question: With B14 as the binder, how does the binding signal read?
Answer: 0.873 KA relative to UGCAUGU

Question: Which binding signal does the source give for B15 here?
Answer: 0.101 KA relative to UGCAUGU

Question: Which binding signal does the source give for B16 here?
Answer: 0.0899 KA relative to UGCAUGU

Question: Which binding signal does the source give for B17 here?
Answer: 0.14 KA relative to UGCAUGU

Question: With B18 as the binder, how does the binding signal read?
Answer: 0.0668 KA relative to UGCAUGU

Question: B19 was tested. Which binding signal did it give?
Answer: 0.0954 KA relative to UGCAUGU

Question: For B20, which binding signal is on record?
Answer: 0.0975 KA relative to UGCAUGU
